# Screening data (PubChem)
# KCNQ2 block: rat KCNQ2 potassium channel inhibitors, primary screen, cell-based, CHO-K1, FluxOR thallium flux, B-score; actives 1.1% (n = 310,000); B-score at 10 µM; 20 min; hits give low values; Potassium voltage-gated channel subfamily KQT member 2 (Rattus norvegicus), O88943;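 active = fluorescence ratio B-score at most minus 3 library SDs, with starting brightness B-score within 2 library SDs, cut at about -5.5 in these data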
# Target sequence (O88943 whole entry, looked up): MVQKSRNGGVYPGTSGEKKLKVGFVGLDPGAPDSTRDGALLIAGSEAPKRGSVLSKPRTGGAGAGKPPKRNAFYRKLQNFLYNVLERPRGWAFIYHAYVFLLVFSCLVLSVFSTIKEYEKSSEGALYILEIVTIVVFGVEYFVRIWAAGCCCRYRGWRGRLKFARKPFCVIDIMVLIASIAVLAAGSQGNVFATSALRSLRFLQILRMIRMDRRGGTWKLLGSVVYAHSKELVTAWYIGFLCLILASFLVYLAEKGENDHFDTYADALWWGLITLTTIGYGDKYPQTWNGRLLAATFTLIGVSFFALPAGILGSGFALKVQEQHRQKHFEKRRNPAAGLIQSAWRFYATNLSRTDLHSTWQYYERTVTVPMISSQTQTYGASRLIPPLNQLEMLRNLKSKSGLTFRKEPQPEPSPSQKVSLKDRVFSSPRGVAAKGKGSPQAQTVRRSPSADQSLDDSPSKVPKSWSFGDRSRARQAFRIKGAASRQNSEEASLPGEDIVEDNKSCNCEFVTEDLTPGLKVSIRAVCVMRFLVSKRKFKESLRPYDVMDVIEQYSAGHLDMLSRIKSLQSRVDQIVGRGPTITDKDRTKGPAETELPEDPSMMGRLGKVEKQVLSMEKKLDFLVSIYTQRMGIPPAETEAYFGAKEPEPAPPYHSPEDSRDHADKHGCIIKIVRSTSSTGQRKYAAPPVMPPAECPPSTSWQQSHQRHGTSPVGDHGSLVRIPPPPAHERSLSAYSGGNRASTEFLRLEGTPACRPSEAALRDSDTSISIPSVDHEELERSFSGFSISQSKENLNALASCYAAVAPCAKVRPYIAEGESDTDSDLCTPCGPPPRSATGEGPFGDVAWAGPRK
# KCNQ2 enhance: potentiators of rat KCNQ2 potassium channel. Potassium voltage-gated channel subfamily KQT member 2 (Rattus norvegicus), O88943. CHO-K1 KCNQ2, FluxOR thallium flux fluorescence; hits give high values. B-score at 10 µM. actives 0.54% (n = 310,000). AID 2239, 2010;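 active = fluorescence ratio B-score at least 3 SD of library B-scores, with initial fluorescence B-score within 3 of them, cut at about 5.3 in these data; same plate scores as AID 2156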;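 also: B-score of peak minus minimum over baseline fluorescence ratio after K+ and Tl+ stimulus; positive B-score means potentiation of KCNQ2 with more thallium influx and brighter signal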
# Kir21 conf inh: mouse Kir2.1 channel blockers, retest, confirmation, cell-based, FluxOR thallium flux, duplicate; shares compounds with KCNQ2 enhance; Kir2.1-expressing cells, FluxOR thallium flux fluorescence; hits give low values; Tl flux remaining, % of negative control (hits give low values), % at 10 µM; actives 41% (n = 2,300);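 active = Primary-screen hit whose thallium flux fell at least 3 control SD below untreated wells in both duplicates, with normal baseline fluorescence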;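 also: 0% = blank wells without stimulus and 100% = stimulated no-compound controls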
# HEK293 Tl flux: parental HEK293 activity in Kir2.1 inhibitor counter-screen. shares compounds with KCNQ2 enhance. parental HEK293 cells, FluxOR thallium flux fluorescence; 0% = unstimulated blank wells. FluxOR signal as % of negative control (100 = no effect), % at 10 µM. actives 19% (n = 2,300). AID 2105;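 active = dye signal at least 3 control SD above or below untreated wells in both duplicates, raw fluorescence within 3, either direction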;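 also: percent is based on the flux ratio of peak minus minimum fluorescence over baseline F0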
# CHO-K1 Tl ctr: nonspecific thallium flux increase in parental CHO-K1, confirmation, counter-screen for KCNQ2 potentiator project, cell-based, FluxOR thallium flux, duplicate; shares compounds with KCNQ2 enhance; parental CHO-K1 cells, FluxOR thallium flux fluorescence; zero = vehicle mean+3SD, 100% = vehicle-minus-blank window; activity increase over 3SD of controls, % at 10 µM; actives 43% (n = 1,200); AID 2282, 2010;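 active = signal rise of at least 3 SD above the untreated control mean, in both duplicate wells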;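 also: counter screen of KCNQ2 potentiator hits so any rise reflects channel-independent effects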
# KCNQ1 pot spec: human KCNQ1 channel potentiation off-target, confirmation, selectivity assay for KCNQ2 potentiator project, cell-based, CHO, FluxOR thallium flux | actives 28% (n = 1,200) | activation over 3SD threshold, % at 10 µM | CHO KCNQ1 stable, FluxOR thallium flux fluorescence; beyond 3SD, as % of vehicle-control signal | shares compounds with KCNQ2 enhance;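 active = fluorescence ratio rise of at least 3 SD of vehicle wells above their mean, in both replicate wells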;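 also: 0% = vehicle mean plus 3 SD and 100% = vehicle minus unstimulated blank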
# KCNQ2 pot confirm: rat KCNQ2 channel potentiators, confirmation, cell-based, CHO, FluxOR thallium flux, duplicate. shares compounds with KCNQ2 enhance. CHO-KCNQ2 cells, FluxOR thallium flux fluorescence. potentiation, less the hit threshold, % at 10 µM. actives 68% (n = 1,200). AID 2287, 2010;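 active = fluorescence ratio rising 3 SD or more over the vehicle control mean in both replicates, plus primary screen hit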;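 also: peak minus minimum thallium fluorescence divided by baseline after K/Tl stimulus; 0% = vehicle mean plus 3 SD and 100% = vehicle minus unstimulated blank difference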
# Kir21 spec: mouse Kir2.1 channel activation off-target, confirmation, selectivity assay for KCNQ2 potentiator project, cell-based, HEK293, FluxOR thallium flux. shares compounds with KCNQ2 enhance. HEK293 Kir2.1, FluxOR thallium flux fluorescence. activity over 3SD threshold, % at 10 µM. actives 2% (n = 1,200). AID 2345, 2010;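 active = fluorescence ratio rise of at least 3 SD above the vehicle-control mean, seen in both replicates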;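 also: 0% = vehicle mean plus 3 SD and 100% = vehicle minus no-stimulus blank window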
# KCNQ2 W236L pot: potentiators of retigabine-insensitive KCNQ2 W236L, mechanism study for KCNQ2 potentiator project, cell-based, rat KCNQ2 W236L, CHO, automated patch clamp. automated patch clamp current. actives 10% (n = 940). current increase over 3SD of negative controls (%), hits give high values, % at 25 µM. shares compounds with KCNQ2 enhance;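 active = current increase at least 3 SD of the untreated controls above them in both duplicate recordings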
# * hit, by the source's call; i = inactive; x = no result given. This is a sample that favours compounds with a hit; in the whole collection about 1.6% have one here.
SMILES,KCNQ2 block,KCNQ2 enhance,Kir21 conf inh,HEK293 Tl flux,others
CC1Cc2cc(/C=C3/SC(=S)NC3=O)ccc2O1 (configuration not stated),i,10*,i,145%*,CHO-K1 Tl ctr=-13;KCNQ1 pot spec=-14;KCNQ2 pot confirm=7.8*;Kir21 spec=-31;KCNQ2 W236L pot=4.5%*
CCCCOC(=O)Cn1c(=N)n(CCN2CCOCC2)c2ccccc21,i,x,x,x,
COc1ccccc1C(CCNCc1ccccc1)c1ccc(OC(C)C)cc1 (configuration not stated),i,x,58%*,i,
O=C(NNC(=O)c1ccccc1OCc1ccc(F)cc1)c1ccncc1,i,6.1*,i,i,CHO-K1 Tl ctr=23*;KCNQ1 pot spec=-9;KCNQ2 pot confirm=-23;Kir21 spec=-33
CCCc1nc2sc3c(c2c(=O)n1NC(=O)CCC(=O)OC)CCCC3,i,9.3*,i,i,CHO-K1 Tl ctr=6.2*;KCNQ1 pot spec=3.4*;KCNQ2 pot confirm=31*;Kir21 spec=-25;KCNQ2 W236L pot=i
Cc1cc(C)nc(SCC(=O)Nc2nc(-c3ccccc3)c(-c3ccccc3)o2)n1,i,0.07,x,x,
C/C(=N/NC(=O)CNC(=O)c1cccc(F)c1)c1ccc2c(c1)CCCC2,i,0.25,x,x,
CCc1ccc(OCC(=O)NCc2ccco2)c(Br)c1,i,7.8*,i,i,CHO-K1 Tl ctr=-25;KCNQ1 pot spec=-14;KCNQ2 pot confirm=22*;Kir21 spec=-21;KCNQ2 W236L pot=i
CC1=C(/C=C/C(=O)O)C(C)(C)CCC1,i,0.54,x,x,
O=C(CCc1nnc(C2(c3ccc(Cl)cc3)CCC2)o1)N1CCCC(O)C1 (configuration not stated),i,0.68,x,x,
O=C(COc1ccccc1Br)NCc1ccco1,i,0.03,x,x,
CCN(CC(=O)NC1CCS(=O)(=O)C1)S(=O)(=O)c1ccc(Cl)cc1C(F)(F)F (configuration not stated),i,1,x,x,
C=CCN1C(=O)c2ccc(C(=O)N3CCN(S(=O)(=O)c4cccc(Cl)c4)CC3)cc2C1=O,i,0.2,x,x,
O=C1CN(C(=O)c2ccc(Cl)c(S(=O)(=O)N3CCc4ccccc43)c2)c2ccccc2N1,i,x,x,x,
CCCN(CC(=O)Nc1ccc(F)c(F)c1F)C(=O)C1=COCCO1,i,0.04,x,x,
COc1cc(F)ccc1S(=O)(=O)n1c(C)nc2ccccc21,i,x,52%*,i,
Cc1cc(N/N=C/c2cccc([N+](=O)[O-])c2)nc(-n2nc(C)cc2C)n1,i,1.6,x,x,
O=C(CC1CCCC1)N1CCCC(Nc2ccc(F)cc2)C1 (configuration not stated),i,1.5,x,x,
Cc1ccc(Oc2ccc(NC(=O)c3ccco3)cc2)cc1,i,14*,i,73%*,CHO-K1 Tl ctr=-7;KCNQ1 pot spec=-30;KCNQ2 pot confirm=33*;Kir21 spec=-43;KCNQ2 W236L pot=19%*
O=C1CC(C(=O)O)S/C(=N\N=C\c2ccc(Br)cc2)N1 (configuration not stated),i,x,x,x,
Oc1ccccc1Nc1nc(NCC2CCCO2)c2ccccc2n1 (configuration not stated),i,x,46%*,i,
C=CCOc1ccc(/C=C(\C#N)C(=O)Nc2ccccn2)cc1,i,1.1,x,x,
O=C(CSc1nnc(NC(=O)c2cccc(F)c2)s1)NC1CCCC1,i,x,x,x,
O=P(Cc1ccccc1)(c1ccccc1)c1ccccc1,i,x,x,x,
CSCCC(NC(=O)c1ccccc1Cl)C(=O)N(C)Cc1cccs1 (configuration not stated),i,x,x,x,
SMILES,KCNQ2 block,KCNQ2 enhance,Kir21 conf inh,HEK293 Tl flux,others
COCCn1c(SCC(=O)N2CCCc3ccccc32)nc2c(c1=O)SC(C)C2 (configuration not stated),i,x,x,x,
NN(Cc1ccccc1)C(=S)Nc1ccc(Cl)c(Cl)c1,i,x,x,x,
CC(C)CN1C(=O)c2ccc(C(=O)Nc3ccccc3C(=O)O)cc2C1=O,i,0.92,x,x,
CC(=O)N1CCN(c2cc(N3CCCC3)c(F)cc2[N+](=O)[O-])CC1,i,x,x,x,
CC1(C)Cc2ccccc2-c2nc(NN)[nH]c(=O)c21,i,x,x,x,
O=C(CCc1cccc(Cl)c1)N1CCCC(Nc2ccccc2)C1 (configuration not stated),-7*,-7,70%*,i,
O=C(O)Cc1cc(I)c(Oc2ccc(O)c(I)c2)c(I)c1,i,9.9*,i,i,CHO-K1 Tl ctr=1.9*;KCNQ1 pot spec=19*;KCNQ2 pot confirm=112*;Kir21 spec=-39;KCNQ2 W236L pot=i
Cc1cc(C(=O)CCC(=O)N2CCN(S(=O)(=O)c3cccs3)CC2)c(C)s1,i,4.9,x,x,
C/C(=N\NC(=O)c1c[nH]c2ccccc12)c1ccc(C)o1,i,0.24,x,x,
c1coc(CN=C2NC(=NCc3ccco3)c3ccccc32)c1,i,x,35%*,i,
O=C(c1ccc(S(=O)(=O)Nc2cccc(C(F)(F)F)c2)cc1)N1CCC1,i,0.45,x,x,
c1ccc(COc2ccccc2CNC23CC4CC(CC(C4)C2)C3)cc1,i,x,42%*,i,
Cc1ccc(OCCN(C)C(=O)C2CCC(=O)N(CCCN3CCOCC3)C2)cc1 (configuration not stated),i,0.09,x,x,
CCCCOc1cccc(C(=O)N(Cc2ccccc2)C2CCS(=O)(=O)C2)c1 (configuration not stated),i,x,x,x,
Cc1cc(C)c(NC(=O)c2ccoc2C)c(C)c1,i,6.1*,i,i,CHO-K1 Tl ctr=-3;KCNQ1 pot spec=-3;KCNQ2 pot confirm=9.5*;Kir21 spec=-16;KCNQ2 W236L pot=i
O=[N+]([O-])c1ccc(C[n+]2cccc3c4ccccc4ccc32)cc1,i,1.1,x,x,
Cc1cc(C)c(OCCCCN(C)Cc2ccccc2)c(C)c1,i,x,22%*,i,
